# Assay results as given in PubChem BioAssay.
# A number with no mark means an inactive call. Entries that show only a call come without a potency. For some of these results: Potency and affinity values are given separately. The source made the active and inactive calls. Unless noted, the rule behind the calls is not given here.
# What was measured:
# [1] = antimalarial activity against Dd2 strain (AID 2302;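 active = growth inhibition above 50% at the single 2 µM test dose, taken to imply half-maximal potency below 2 µM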); details: P. falciparum Dd2 in RBCs, LDH growth readout, 72 h; at 2 µM; stronger effect = higher value
# [2] = human hepatoma cell viability loss – ATP luminescence, cytotoxicity control for P. falciparum antimalarial project, primary screen (AID 2303;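 active = inhibition above 50%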); details: HepG2 viability, 24-48 h, at 10 µM, stronger effect = higher value
# [3] = target: L-lactate dehydrogenase (Plasmodium falciparum (isolate CDC / Honduras)) (UniProt Q27743); experiment: PfLDH activity inhibition – cell lysate, 3D7 strain, counter-screen for P. falciparum growth inhibition project (AID 2304); details: P. falciparum 3D7 crude extract, LDH APAD/NBT absorbance; at 2 µM; stronger effect = higher value
# [4] = inhibition of 3D7 malaria parasite growth – strain 3D7 (AID 2306); details: P. falciparum 3D7 erythrocytic growth, LDH absorbance, 72 h; at 2 µM; stronger effect = higher value
# [5] = target: Calcium-dependent protein kinase 1 (Plasmodium falciparum (isolate 3D7)) (UniProt P62344); experiment: PfCDPK1 kinase inhibitors, biochemical, TCAMS library (AID 1159585; cut-off not given, nearly all actives have IC50 up to about 0.98 µM;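 note: inhibitors leave more ATP so luminescence rises with inhibition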); details: recombinant PfCDPK1, Kinase-Glo ATP depletion luminescence
# [6] = target: Plasmodium falciparum protein kinase 6 (PK6, PF3D7_1337100) (UniProt Q8IDW1); experiment: PfPK6 kinase inhibitors, biochemical, TCAMS library (AID 1159586); details: recombinant PfPK6, Kinase-Glo ATP depletion luminescence
# [7] = target: Protein kinase 7 (PK7), Plasmodium falciparum 3D7 (PF3D7_0213400) (UniProt Q7YTF7); experiment: inhibition of Plasmodium PK7 catalytic activity – biochemical, TCAMS antimalarial set, Kinase-Glo luminescence (AID 1159587); details: recombinant PfPK7, Kinase-Glo ATP depletion luminescence
# [8] = target: Calcium-dependent protein kinase 4 (Plasmodium falciparum (isolate 3D7)) (UniProt Q8IBS5); experiment: PfCDPK4 kinase inhibitors, biochemical, TCAMS library (AID 1159588; cut-off not given, nearly all actives have IC50 up to about 0.91 µM); details: recombinant PfCDPK4, Kinase-Glo ATP depletion luminescence
# Sequence of Calcium-dependent protein kinase 4 (Plasmodium falciparum (isolate 3D7)) (Q8IBS5 whole entry, looked up): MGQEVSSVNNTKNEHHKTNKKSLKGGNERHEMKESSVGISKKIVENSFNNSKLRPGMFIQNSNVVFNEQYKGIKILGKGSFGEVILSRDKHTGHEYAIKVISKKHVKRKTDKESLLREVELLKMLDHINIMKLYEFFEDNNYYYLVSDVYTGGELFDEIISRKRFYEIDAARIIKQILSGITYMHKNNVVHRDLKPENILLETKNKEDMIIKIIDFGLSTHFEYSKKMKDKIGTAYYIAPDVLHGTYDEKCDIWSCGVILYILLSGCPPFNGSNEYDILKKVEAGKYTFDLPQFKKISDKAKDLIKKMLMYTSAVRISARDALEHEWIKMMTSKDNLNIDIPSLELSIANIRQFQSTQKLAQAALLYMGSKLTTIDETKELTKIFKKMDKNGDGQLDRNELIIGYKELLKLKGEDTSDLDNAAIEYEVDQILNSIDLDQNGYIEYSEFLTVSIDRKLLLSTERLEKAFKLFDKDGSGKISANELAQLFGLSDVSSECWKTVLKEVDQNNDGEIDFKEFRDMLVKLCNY
# Sequence of Calcium-dependent protein kinase 1 (Plasmodium falciparum (isolate 3D7)) (P62344 whole entry, looked up): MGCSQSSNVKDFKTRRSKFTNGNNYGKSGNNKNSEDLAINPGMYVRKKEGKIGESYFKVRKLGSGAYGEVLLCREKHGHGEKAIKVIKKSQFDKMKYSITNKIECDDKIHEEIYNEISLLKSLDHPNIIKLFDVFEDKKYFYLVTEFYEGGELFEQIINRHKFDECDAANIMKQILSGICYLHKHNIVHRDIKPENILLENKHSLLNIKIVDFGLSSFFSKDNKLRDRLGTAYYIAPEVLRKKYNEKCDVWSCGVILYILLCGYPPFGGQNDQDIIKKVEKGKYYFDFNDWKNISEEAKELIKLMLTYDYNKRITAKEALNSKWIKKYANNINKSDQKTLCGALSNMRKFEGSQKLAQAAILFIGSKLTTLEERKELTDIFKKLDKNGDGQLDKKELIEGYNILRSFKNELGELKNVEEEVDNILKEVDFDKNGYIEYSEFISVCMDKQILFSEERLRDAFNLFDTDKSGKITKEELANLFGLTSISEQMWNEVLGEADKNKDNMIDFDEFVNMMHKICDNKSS
# Sequence of L-lactate dehydrogenase (Plasmodium falciparum (isolate CDC / Honduras)) (Q27743 whole entry, looked up): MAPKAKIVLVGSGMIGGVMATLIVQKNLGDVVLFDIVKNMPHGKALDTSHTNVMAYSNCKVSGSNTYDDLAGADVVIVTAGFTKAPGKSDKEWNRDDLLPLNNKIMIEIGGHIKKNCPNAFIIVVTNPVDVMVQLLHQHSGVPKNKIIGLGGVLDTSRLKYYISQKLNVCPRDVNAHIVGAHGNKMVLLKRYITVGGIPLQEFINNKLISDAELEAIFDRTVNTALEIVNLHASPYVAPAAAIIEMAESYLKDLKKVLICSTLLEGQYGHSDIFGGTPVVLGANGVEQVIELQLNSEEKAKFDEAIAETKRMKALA
# Sequence of Protein kinase 7 (PK7), Plasmodium falciparum 3D7 (PF3D7_0213400) (Q7YTF7 1-343): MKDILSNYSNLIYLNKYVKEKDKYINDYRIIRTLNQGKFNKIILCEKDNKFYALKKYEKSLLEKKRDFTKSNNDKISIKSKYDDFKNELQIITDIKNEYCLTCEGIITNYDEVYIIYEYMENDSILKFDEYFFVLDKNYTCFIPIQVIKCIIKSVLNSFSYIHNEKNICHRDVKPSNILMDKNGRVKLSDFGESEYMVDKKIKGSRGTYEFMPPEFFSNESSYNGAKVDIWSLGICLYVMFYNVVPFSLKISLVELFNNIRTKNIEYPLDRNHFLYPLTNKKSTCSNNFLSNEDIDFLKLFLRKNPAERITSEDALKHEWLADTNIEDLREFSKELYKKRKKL
# Sequence of Plasmodium falciparum protein kinase 6 (PK6, PF3D7_1337100) (Q8IDW1 1-305): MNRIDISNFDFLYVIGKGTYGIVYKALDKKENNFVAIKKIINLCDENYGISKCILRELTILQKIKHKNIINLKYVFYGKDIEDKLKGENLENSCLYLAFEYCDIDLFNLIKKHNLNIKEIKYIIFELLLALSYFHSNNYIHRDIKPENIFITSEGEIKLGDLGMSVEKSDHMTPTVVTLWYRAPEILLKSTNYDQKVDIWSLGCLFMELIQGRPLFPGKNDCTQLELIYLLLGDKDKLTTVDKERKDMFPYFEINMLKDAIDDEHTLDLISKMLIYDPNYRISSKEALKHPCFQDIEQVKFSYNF
SMILES,growth inhibition [1],inhibition [2],inhibition [3] [%],growth inhibition [4],outcome [5],outcome [6],outcome [7],outcome [8]
O=C(NC1CCCCC1)N(Cc1ccccc1-c1ccc(CNCCc2ccccc2)cc1)C1CCN(Cc2ccccc2)CC1,92% (active),96% (active),-6,90% (active),inactive,inactive,inactive,inactive
CCOc1ccc2c(NN=Cc3cccc(Cl)c3)cc(C)nc2c1,34%,-5%,-2,93% (active),inactive,inactive,inactive,inactive
CN=C(N)c1ccc(NC(=O)Nc2ccc(C(N)=NC)cc2)cc1,71% (active),-5%,-2,84% (active),inactive,inactive,inactive,inactive
O=S(=O)(Nc1ccc(CCN2CCCCC2CCN2CCCC2)cc1)c1cccc2cccnc12 (stereo not given),0%,20%,1,100% (active),inactive,inactive,inactive,inactive
Nc1cccc(CNCc2cccc(-c3ccc(-c4nc5ccc(C(F)(F)F)cc5[nH]4)cc3)c2)c1,98% (active),6%,1,101% (active),inactive,inactive,inactive,inactive
Cc1ccc(C2=NNC3(S2)C(=O)Nc2ccc(C)cc23)cc1 (stereo not given),89% (active),35%,6,95% (active),inactive,inactive,inactive,inactive
CCOc1cc(C(=O)NC2CC(C)(C)N(C)C(C)(C)C2)ccc1-c1nc2cc(Cl)c(Cl)cc2[nH]1,49%,64% (active),4,101% (active),inactive,inactive,inactive,inactive
Nc1nc(N)c2cc(NS(=O)(=O)c3ccc(-c4ccccc4)cc3)ccc2n1,54% (active),7%,-3,102% (active),inactive,inactive,inactive,inactive
Cn1nc(-c2cccc(CNC3CCc4ccccc43)c2)c2cnc(NCCCN3CCCC3)nc21 (stereo not given),15%,29%,-2,99% (active),inactive,inactive,inactive,inactive
COc1cc(NC(=O)/C=C/c2ccc(-c3ccccc3)cc2)ccc1OCCN(C(C)C)C(C)C,62% (active),58% (active),-5,94% (active),inactive,inactive,inactive,inactive
CCCc1cc(Cc2cnc(N)nc2N)cc(CCC)c1OCCCCCC(=O)OCC,-3%,12%,-1,95% (active),inactive,inactive,inactive,inactive
CCCCCCCc1c(C)[nH]c2c(OC)cccc2c1=O,85% (active),-5%,5,89% (active),inactive,inactive,inactive,inactive
COc1cc2nc(N3CCN(C(=O)c4ccco4)CC3)nc(NCc3ccccc3)c2cc1OC,99% (active),16%,-5,101% (active),inactive,inactive,inactive,inactive
COc1cc2ncnc(Nc3ccc(OCc4ccccc4)c(I)c3)c2cc1OC,62% (active),11%,5,98% (active),inactive,inactive,inactive,inactive
O=C(Nc1ccc(CN2CCN(S(=O)(=O)c3cccc(Cl)c3)CC2)cc1)c1cccs1,41%,9%,0,84% (active),inactive,inactive,inactive,inactive
CN(C)c1ccc(CN2CCC(CNC(=O)c3cc(-c4cccc(F)c4)cs3)C2)cc1 (stereo not given),13%,48%,0,96% (active),inactive,inactive,inactive,inactive
CCCCNC(=O)[C@H](CC1CCCCC1)NC(=O)c1ccc(O)c(-c2ccc(OC)cc2)c1,12%,-8%,5,89% (active),inactive,inactive,inactive,inactive
COc1ccc(Cc2cnc3nc(N)nc(N)c3c2C)cc1,96% (active),65% (active),-2,90% (active),inactive,inactive,inactive,inactive
CN(C)CCCNc1ncnc2c1[nH]c1ccc(Cl)cc12,3%,2%,2,99% (active),inactive,inactive,inactive,inactive
COc1ccc(CN2CCC(NCc3ccc(C(F)(F)F)cc3)CC2)cc1,-1%,37%,2,97% (active),inactive,inactive,inactive,inactive
